In PubChem BioAssay AID1851 (National Center for Advancing Translational Sciences (NCATS), 2009):
Values joined by “and” are separate entries in the source; they are usually repeats but may differ in a detail not shown here. Equal entries are not always repeated. In all, about 16,000 compounds went through this assay and about 2,600 (16%) were called active. Roughly 20% stayed inconclusive and do not appear here. Calls follow the shape of the dose curve; as a rule, active = well fitted curve in the direction sought with a large enough effect; inconclusive = small, poorly fitted or top-dose-only effect, or effect the other way; inactive = no such curve, though single readings can be large or run the other way. These entries were drawn from the full list. Square brackets hold non-standard residues; d marks the D form. Peptide text beside a SMILES is read from it.

These molecules were tested against Cytochrome P450 2D6 (Homo sapiens) (UniProt P10635) (assay: Cytochrome panel assay with activity outcomes). Settings: recombinant CYP, pro-luciferin dealkylation, luminescence, p450-cyp2d6; series mostly up to 57.1 µM; activity, negative = inhibition: at the top concentration.
Cytochrome P450 2D6 (Homo sapiens), sequence (P10635 whole entry, looked up): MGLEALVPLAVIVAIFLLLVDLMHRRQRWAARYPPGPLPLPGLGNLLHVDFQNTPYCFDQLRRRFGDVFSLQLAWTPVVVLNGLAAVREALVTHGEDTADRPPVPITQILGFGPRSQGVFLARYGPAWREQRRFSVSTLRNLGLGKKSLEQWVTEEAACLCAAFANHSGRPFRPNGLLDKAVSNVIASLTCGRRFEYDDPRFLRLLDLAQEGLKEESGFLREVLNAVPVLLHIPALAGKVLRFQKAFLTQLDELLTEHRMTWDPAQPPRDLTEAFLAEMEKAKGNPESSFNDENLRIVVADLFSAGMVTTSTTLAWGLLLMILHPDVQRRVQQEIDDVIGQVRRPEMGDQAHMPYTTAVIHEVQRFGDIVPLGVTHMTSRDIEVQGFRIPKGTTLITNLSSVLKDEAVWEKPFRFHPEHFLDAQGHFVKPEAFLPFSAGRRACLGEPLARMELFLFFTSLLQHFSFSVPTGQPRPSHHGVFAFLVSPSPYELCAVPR
% is scaled to controls: 0 for no effect and ±100 for the full control effect.

SMILES	activity, negative = inhibition	AC50
CCCCCCN1Cc2ccccc2C1	–	3550 nM (active)
COc1ccc(C2(C(=O)N3CCOCC3)CCCC2)cc1	-19% (inactive)	–
CCCC[C@H]1C[C@@H]1[C@@H]1N(P(=O)(c2ccccc2)c2ccccc2)[C@](CO)(c2ccccc2)CC12CC2	–	2510 nM (active)
COc1ccc2[nH]cc(CCNc3ncncc3-c3cccnc3)c2c1	–	12600 nM (active)
COc1ccc2[nH]cc(CCNc3ccnc(-c4cccc(NS(C)(=O)=O)c4)n3)c2c1	–	20000 nM (active)
Cc1cccc(C)c1NC(=O)C(c1ccccc1)N1CCC1=O (stereo not drawn)	-9.63% (inactive)	–
NC(=O)c1cc[n+](CC2=C(C(=O)[O-])N3C(=O)[C@@H](NC(=O)Cc4cccs4)[C@@H]3SC2)cc1	-1.02% [at 25.6 µM] (inactive)	–
Cc1cc(Oc2ccc(-c3ccccc3)cc2)nc(N2CCOCC2)n1	-22.5% (inactive)	–
Cc1noc(NS(=O)(=O)c2ccc(NC(=O)c3ccc(Br)o3)cc2)c1C	0.162% (inactive)	–
CN(N=O)c1ccc(/C=C\c2ccnc3ccccc23)cc1	-11% [at 11.4 µM] (inactive)	–
O=C(NCC1CCCO1)c1onc(CSc2ccccc2F)c1C(=O)O (stereo not drawn)	0.926% (inactive)	–
COc1cccc(Cn2c(=O)c(-c3cccc(C#N)c3)nc3cnc(OC)nc32)c1	-6.2% (inactive)	–
CCCOc1ccc(OCCNC2CCCC2)cc1	–	1260 nM (active)
COc1ccc(-n2c(=O)c(CCc3ccccc3)nc3cncnc32)cc1	-18.1% (inactive)	–
COC(=O)C1CSC(C(=O)OC)N1C(=O)Nc1c(C)cccc1C (stereo not drawn)	19.8% (inactive)	–
O=C(c1cc(C(F)(F)F)cc(C(F)(F)F)c1)N1CCC[C@@]2(CCN(c3ccccc3)C2)C1	2.19% (inactive)	–
NC(=O)C1CCN(C(=O)OCc2ccccc2)CC1	8.02% (inactive)	–
O=C(CSCc1cccc(Cl)c1)NCc1ccc2c(c1)OCO2	–	1000 nM (active)
CC(=O)Nc1ccc(NC(=O)CC2Nc3cccc4cccc(c34)NC2=O)cc1 (stereo not drawn)	–	inactive
COc1ccc(-c2nc(C#N)c(N3CCC(C(N)=O)CC3)o2)cc1OC	4.34% (inactive)	–
C1CCc2nnnn2CC1	-1.71% (inactive)	–
COc1ccc(/C=C2/S/C(=N/N=C3\CC4CCC3(C)C4(C)C)NC2=O)cc1 (stereo not drawn)	-4.41% (inactive)	–

SMILES	activity, negative = inhibition	AC50
C[C@H](C[C@H](N)C(=O)O)C(=O)O	12.6% (inactive)	–
c1ccc(NCCSc2nc3ccccc3s2)cc1	1.99% [at 11.4 µM] (inactive)	–
C[C@@H](CCc1ccc(O)cc1)NCCc1ccc(O)c(O)c1	-10.3% [at 25.6 µM] (inactive)	–
CCS(=O)(=O)Nc1ccc(C2=NN(C(=O)c3ccco3)C(c3ccc(C)cc3)C2)cc1 (stereo not drawn)	-12.4% (inactive)	–
O=c1c(-c2cccs2)nc2cnc(N3CCOCC3)nc2n1-c1ccccc1	-9.01% (inactive)	–
S[C@@H]1CCCN(Cc2ccccc2)C1	–	794 nM (active)
O=C(CSCc1cccc(Br)c1)N/N=C/c1ccc2c(c1)OCO2	–	2000 nM (active)
CCN(C(=O)Cn1c(=O)oc2ccccc21)c1cccc(C(F)(F)F)c1	-17.9% (inactive)	–
O=C1CC(=Nc2ccccc2)NN1c1ccccc1	-10.4% (inactive)	–
COc1cccc(CNC(=O)CCNC(=O)Cn2ccc3ccccc3c2=O)c1	-19.9% (inactive)	–
CCOc1ccc(Cl)cc1CNCCNCCO	–	11200 nM (active)
COc1ccc(Oc2ncc3ncc(=O)n(C)c3n2)cc1	–	inactive
CC1(C)C(=O)C(c2ccccc2)=C2CN3C(=O)N(CCc4ccccc4)C(=O)C3(Cc3ccc(C(F)(F)F)cc3)C=C21 (stereo not drawn)	9.81% (inactive)	–
COc1ccc(Br)c2c1C[C@H](C(=O)O)CC2	7.4% [at 11.4 µM] (inactive)	–
c1ccc(-c2ccc3c(c2)c2c4n3CCN=C4CCC2)cc1	-14.4% (inactive)	–
COc1ccc(NC(=O)c2cccs2)c([N+](=O)[O-])c1	-10% (inactive)	–
O=C(O)/C=C\c1c2ccc(=O)c(O)c-2oc2c(O)c(O)ccc12	-4.81% [at 11.4 µM] (inactive)	–
NC[C@](O)(CS(=O)(=O)O)c1ccc(Cl)cc1	17.4% (inactive)	–
O=C(c1ccc2c(c1)N(Cc1ccc(F)cc1)C(=O)CS2)N1CCOCC1	10.9% (inactive)	–
CO[C@@H]1COC(=O)C/C=C\[C@@H](C)[C@@H]2C=C[C@H](O)[C@@H](COC(=O)CCC[C@H]1C)O2	4.34% [at 11.4 µM] (inactive)	–
CN(C)CCNC(=O)c1cc(Br)ccc1Cl	-18.4% (inactive)	–
CC(C)NC(=O)N1CCC2(CC1)CCN(C(=O)c1cccc(F)c1)CC2	4.28% (inactive)	–

SMILES	activity, negative = inhibition	AC50
CN(c1ccc(C(=O)NCC2CCCO2)cc1)S(=O)(=O)c1ccccc1 (stereo not drawn)	-3.97% (inactive)	–
O=C(NNS(=O)(=O)c1ccc(Cl)cc1)c1cnn(-c2ccccc2)c1-n1cccc1	–	2000 nM (active)
Cc1ccc(C(c2nnnn2C2CCCC2)N2CCN3CCCC3C2)cc1 (stereo not drawn)	–	447 nM (active)
CC(=O)c1ccc(N2CCC(c3cc(-c4ccc(Cl)cc4)n[nH]3)CC2)c([N+](=O)[O-])c1	-10.3% (inactive)	–
C[n+]1ccccc1/C=N\O	-1.84% [at 25.6 µM] (inactive)	–
CCOC(=O)c1c(C)nc2c(c1-c1ccccc1)C(=O)CCC2	-6.08% (inactive)	–
COCCCNC(=O)c1c(NC(=O)c2cccs2)sc2c1CCCC2	-17.3% (inactive)	–
COc1cccc(/C=N/NC(=O)c2nc(-c3ccccc3)cc(-c3ccccc3)n2)c1	41.9% (inactive)	–
CCn1c(SCc2ccc(C#N)cc2)nnc1-c1ccc(S(=O)(=O)N2CCCCC2)cc1	7.38% (inactive)	–
CSc1nnc(-c2sc(-c3ccccc3)nc2C)n1C	-9.68% (inactive)	–
O=c1n(-c2ccccc2)c(=O)n2n1CC[C@H]1/C(=N\OC[C@@H](O)COCc3ccco3)[C@H]3O[C@@H]3[C@@H](O)[C@@H]12	0.6% [at 11.4 µM] (inactive) and 20% [at 11.4 µM] (inactive)	–
COc1ccc(C2C(C#N)=C(N)OC3=C2C(=O)CC(C)(C)C3)c([N+](=O)[O-])c1OC (stereo not drawn)	-0.502% (inactive)	–
COc1ccc(-c2nc3cnc(N4CCN(C)CC4)nc3n(Cc3ccc(F)cc3)c2=O)cc1	-1.05% (inactive)	–
COc1ccc(/C=C/C(=O)Nc2cc(C(F)(F)F)ccc2Cl)cc1	–	2820 nM (active)
N#Cc1cccc(-c2nc(NCc3cccnc3)c3ccccc3n2)c1	-8.94% (inactive)	–
Cc1cc2nc([C@H](C)C(=O)c3ccc(Cl)cc3)c(=O)[nH]c2cc1C	-4.99% [at 11.4 µM] (inactive)	–
N#CCCn1c(=O)c(-c2cc(F)cc(F)c2)nc2cnc(N3CCOCC3)nc21	6.46% (inactive)	–
O=C(Cn1nnc2ccccc21)N/N=C\C=C\c1ccccc1	4.01% (inactive)	–
Cc1c(C(=O)Nc2ccc(OCc3ccccc3)cc2)cccc1[N+](=O)[O-]	-5.06% (inactive)	–
CO[C@@H]1COC(=O)[C@H]2CCCN2C(=O)[C@@H](C)COC(=O)CCC[C@H]1C	12% [at 11.4 µM] (inactive)	–
NCC[C@H](O)C(=O)N[C@H]1C[C@@H](N)[C@@H](O[C@H]2O[C@@H](CN)[C@@H](O)[C@@H](O)[C@@H]2O)[C@@H](O)[C@@H]1O[C@H]1O[C@@H](CO)[C@@H](O)[C@@H](N)[C@@H]1O	3.98% [at 25.6 µM] (inactive)	–
COc1ccc(-c2cc([C@H](O)[C@@H]3CCCCN3)c3ccccc3n2)cc1	–	3160 nM (active)

SMILES	activity, negative = inhibition	AC50
Nc1cc(S(=O)(=O)O)cc2ccc(S(=O)(=O)O)cc12	-8.48% [at 11.4 µM] (inactive)	–
CC(=O)Nc1ccc2c(c1)C(=Nc1ccc(C(=O)O)cc1)c1ccccc1-2	13% [at 11.4 µM] (inactive)	–
COC(=O)c1cc(-c2ccccc2)sc1NC(=O)CN1C(=O)c2ccccc2C1=O	-10.5% (inactive)	–
c1ccc2c(CSCCc3ccncc3)cccc2c1	–	398 nM (active)
C=CCNC(=S)N/N=C/c1ccc(-c2cc(Cl)ccc2Cl)o1	8.52% (inactive)	–
N[C@H](CO)C(=O)NCC(=O)O (H-[dS]-Gly-OH)	-2.94% [at 11.4 µM] (inactive)	–
COc1ccc(-c2nc(-c3cccc(C)c3)nc(N3CCN(C)CC3)c2C#N)cc1	-4.97% (inactive)	–
N=C(N)C(N=Nc1ccccc1)C(=N)N (stereo not drawn)	-0.561% [at 11.4 µM] (inactive)	–
Cc1noc(C)c1-c1nccc(N(C)Cc2ccco2)n1	-10.1% (inactive)	–
c1ccn(-c2ccc(N3CCOCC3)cc2)c1	-19.4% (inactive)	–
COc1c(Cl)cc(Cl)cc1CNCCNCCO	–	15800 nM (active)
COCC(=O)N1CCC2(CC1)CN(C(=O)Nc1cccc(F)c1)C2	0.536% (inactive)	–
Cc1ccc(C)c(NC(=O)Cn2nnc(C(=O)NCc3cccs3)c2N)c1	-4.92% (inactive)	–
Cc1ccc(S(=O)(=O)O[C@@H]2[C@H]([C@@H]3COC(C)(C)O3)O[C@H]3OC(C)(C)O[C@@H]32)cc1	5.58% [at 11.4 µM] (inactive)	–
COc1ccccc1N1CCN(c2nc(-c3ccccc3)cc(C(F)(F)F)n2)CC1	–	inactive
Cc1cnc(CNc2nc(-c3cccnc3)nc3ccccc23)cn1	-9.02% (inactive)	–
Cc1ccc(C)c(C(=O)CN2C3=NCCCN3c3ccccc32)c1	–	10 nM (active)
CCCCCN1CC(O)=C(c2nc(-c3ccc(Cl)cc3)cs2)C1=N	28.4% (inactive)	–
C[C@@H]1CCCN(C[C@@H](O)CN2CCCc3ccccc32)C1	–	1580 nM (active)
C[C@@H]1OC2C3=C(C(=O)[C@H]4O[C@@H]4[C@H]3O)[C@@H]1[C@H]1[C@H](C)OC=C3[C@H](O)[C@H]4O[C@H]4/C(=N\OCc4ccccc4)[C@@]321	3.22% [at 11.4 µM] (inactive)	–
C[C@]12CC[C@H]3c4ccc(O)cc4CC[C@@H]3[C@H]1CC[C@@H]2OC(=O)CCC1CCCC1	1.36% [at 11.4 µM] (inactive)	–
O=C(CSCc1cccc(Cl)c1)N/N=C/c1ccc(OCC(=O)N2CCCCC2)cc1	–	17800 nM (active)
